Shown are actives, neighbours in structure and some others; about 1.6% of the full set was active somewhere.
KCNQ2 block: blocks the rat KCNQ2 potassium channel | O88943 | B-score at 10 µM | AID 2156 | hit rate 1.1% among 310,000 | CHO-K1 KCNQ2, FluxOR thallium flux, 20 min; hits give low values;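 active means fluorescence ratio B-score at most minus 3 library SDs, with starting brightness B-score within 2 library SDs, cut at about -5.5 in these data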
Target sequence (O88943 whole entry, looked up): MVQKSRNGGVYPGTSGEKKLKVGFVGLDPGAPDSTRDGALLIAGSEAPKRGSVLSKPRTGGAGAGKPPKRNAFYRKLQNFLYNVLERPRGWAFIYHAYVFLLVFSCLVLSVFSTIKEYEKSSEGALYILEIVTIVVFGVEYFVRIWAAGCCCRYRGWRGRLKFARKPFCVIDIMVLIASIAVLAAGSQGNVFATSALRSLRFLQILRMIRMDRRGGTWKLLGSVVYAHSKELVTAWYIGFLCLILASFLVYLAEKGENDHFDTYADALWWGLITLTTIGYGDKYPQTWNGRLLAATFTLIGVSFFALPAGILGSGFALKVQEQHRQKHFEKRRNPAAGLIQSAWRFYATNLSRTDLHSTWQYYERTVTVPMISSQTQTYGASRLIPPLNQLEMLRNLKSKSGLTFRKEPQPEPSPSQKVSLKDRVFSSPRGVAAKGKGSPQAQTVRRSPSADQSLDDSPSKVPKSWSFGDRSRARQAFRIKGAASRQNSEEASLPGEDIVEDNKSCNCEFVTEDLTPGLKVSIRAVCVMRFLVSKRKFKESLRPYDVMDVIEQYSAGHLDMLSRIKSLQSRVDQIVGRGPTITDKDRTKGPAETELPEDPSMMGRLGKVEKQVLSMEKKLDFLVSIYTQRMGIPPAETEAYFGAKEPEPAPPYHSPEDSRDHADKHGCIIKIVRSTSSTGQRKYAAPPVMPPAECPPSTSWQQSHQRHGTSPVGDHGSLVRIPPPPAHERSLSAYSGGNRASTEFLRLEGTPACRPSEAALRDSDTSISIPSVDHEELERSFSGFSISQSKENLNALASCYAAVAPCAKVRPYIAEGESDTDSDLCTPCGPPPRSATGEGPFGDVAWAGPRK
KCNQ2 enhance: KCNQ2 (rat) channel potentiation. B-score at 10 µM. O88943. hit rate 0.54% among 310,000. AID 2239. CHO-K1 KCNQ2, FluxOR thallium flux fluorescence; hits give high values;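 active means fluorescence ratio B-score at least 3 SD of library B-scores, with initial fluorescence B-score within 3 of them, cut at about 5.3 in these data; same plate scores as AID 2156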;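 further: B-score of peak minus minimum over baseline fluorescence ratio after K+ and Tl+ stimulus; positive B-score means potentiation of KCNQ2 with more thallium influx and brighter signal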
Active calls of the source: *; i = inactive; nt = no result given.

SMILES	KCNQ2 block	KCNQ2 enhance
CC(C)(C)N/N=C1\CC(c2ccccc2)Oc2ccccc21 (centres undefined)	-7.17*	-7.17
C=CCc1ccc(OCCn2nnc3ccccc32)c(OC)c1	i	1.86
CCCCn1c(N)c(N(CCOC)C(=O)c2cc(-c3ccc(OC)cc3)nc3ccccc23)c(=O)[nH]c1=O	i	0.16
COc1ccc(CNC(=O)COC(=O)c2ccc(OCc3c(C)noc3C)cc2)cc1OC	i	0.44
CCc1cc(SC#N)cc(C)c1NC(=O)CCl	i	10.9*
Cc1ccc(-n2c(SCC(N)=O)nc3c(c2=O)C2(CCCC2)Cc2ccccc2-3)cc1	-5.61*	-5.61
COc1ccc(SCC(=O)c2cc(C)c(OC(=S)N(C)C)c(C)c2)cc1	i	nt
O=C(CCc1ccccc1)c1c(O)cc(O)cc1O	-8.23*	-8.23
C=CCn1c(=O)c(C(=O)Nc2ccccc2O)c(O)c2ccccc21	i	nt
O=C(Nc1cccc(F)c1)/C(=C/c1ccco1)NC(=O)c1ccco1	i	0.33
CC(=O)c1ccc(OCCCC(=O)N2CCN(S(=O)(=O)c3ccc(C(C)C)cc3)CC2)cc1	i	0.82
Cc1cccc(C)c1NC(=O)c1sccc1SCc1cccc(C(F)(F)F)c1	i	nt
S=C1N(c2ccccc2)C(c2ccc(Cl)cc2)N2CCCN12 (centres undefined)	i	nt
COc1ccccc1N1CCN(Cc2cnc3ccc(Cl)cn23)CC1	i	nt
COc1cc(Nc2ccc(S(N)(=O)=O)cc2)c([N+](=O)[O-])nc1[N+](=O)[O-]	i	0.35
COc1ccc(/C=C2\SC(=O)NC2=S)cc1OC	i	5.9*
COc1ccc2nc(NC(=O)Nc3cccc4ccccc34)sc2c1	i	nt
CCN1CCc2nc3sc(C(=O)N4CCc5ccccc5C4)c(N)c3cc2C1	i	nt
COCn1c(-c2cccc(Br)c2)nc2ccccc21	-5.9*	-5.9
CC(=O)NC1=C(NC2CCS(=O)(=O)C2)C(=O)c2ccccc2C1=O (centres undefined)	i	6.08*
O=[N+]([O-])c1ccc(Nc2nc(N/N=C\c3ccc4c(c3)OCO4)nc(N3CCCCC3)n2)cc1	-5.75*	-5.75
CC1=NN(c2ccccc2)C(=O)/C1=C/c1ccc(-c2ccc(C)c(C(=O)O)c2)o1	i	6.84*
CCc1c(C)nc2cc(-c3cc(OC)cc(OC)c3)nn2c1N1CCCC1	i	0.09
CCc1ccc(NC(=O)CN(CC(=O)Nc2ccc(CC)cc2)CC(C)O)cc1 (centres undefined)	i	nt
Cc1ccc(S(=O)(=O)N2CCN(C(=O)CNC(=O)c3ccc(Br)o3)CC2)cc1	i	1.7
SMILES	KCNQ2 block	KCNQ2 enhance
COC(=O)c1ccc(C(=O)OC)c(N)c1	-5.66*	-5.66
O=C(Cn1c(=O)n(Cc2ccco2)c(=O)c2c3c(sc21)CCCCC3)Nc1ccccc1	i	nt
N#Cc1ccc(C(=O)NC2CCCCCCC2)cc1	i	nt
CN(C(=O)/C=C/c1ccccc1)C1CCCCC1	i	nt
CCOC(=O)CNC(=S)N1CCn2c(nc3ccccc32)C1	i	nt
CCOC(=O)c1ccccc1NC(=O)C1CCN(c2ncnc3sc(C)c(C)c23)CC1	-5.97*	-5.97
O=[N+]([O-])c1ccccc1Sc1nccn1Cc1ccccc1	-6.46*	-6.46
C=CCOn1c(-n2nc(C)cc2C)nc2ccccc2c1=O	i	nt
CCCCCCCCN1[C@@H](CC(=O)OC)c2cc(F)ccc2S1(=O)=O	-6.04*	-6.04
O=[N+]([O-])c1ccc(/C=N/Nc2nc(N3CCCCC3)nc(N3CCCCC3)n2)cc1	i	nt
Cc1ccc(S(=O)(=O)N(CC(=O)N2CCC(C)CC2)c2cccc(C)c2)cc1	-6.15*	-6.15
CN(Cc1ccccc1)C(NC(=O)c1ccco1)C(Cl)(Cl)Cl (centres undefined)	i	0.56
O=C(Oc1ccccc1)c1cccc2cccc(C(=O)Oc3ccccc3)c12	-5.79*	-5.79
O=C(NCCCC1CCCC1)C1CCC(=O)N(Cc2ccc(Cl)cc2)C1 (centres undefined)	i	0.18
O=C(NC(Cc1ccccc1)C(=O)N1CCc2ccccc2C1)c1ccccc1 (centres undefined)	-6.3*	-6.3
COc1ccc(NC(=O)c2cc(-c3ccc(OC)c(OC)c3)nc3ccccc23)c(OC)c1	-5.87*	-5.87
COc1ccccc1CC(=O)NC1CCCCCC1	i	1.85
O=C(NC(=S)NCCc1ccc(Cl)cc1)c1ccco1	i	1.92
O=C(Nc1nc2ccccc2s1)C1CCCN1S(=O)(=O)c1ccc(Cl)cc1 (centres undefined)	-5.59*	-5.59
Cc1ccc(/C=C/C(=O)c2ccccc2)cc1	i	nt
NNC(=O)Cn1nc(-c2ccccc2)c2ccccc2c1=O	i	0.58
CCOc1cc(NC(=O)C(C)C)c(OCC)cc1NC(=O)Nc1ccccc1	i	nt
CCOc1ccc(Nc2nc(N)nc(CCl)n2)cc1	i	0.03
Cc1ccc(C(=O)COC(=O)CN2C(=O)C3C4C=CC(C4)C3C2=O)cc1C (centres undefined)	i	1.15
CCc1ccc(C(=O)CSc2n[nH]c(-c3ccncc3)n2)cc1	i	6.27*
SMILES	KCNQ2 block	KCNQ2 enhance
Fc1ccccc1Cc1noc(CN2CCN(c3ccc(Cl)cn3)CC2)n1	-5.6*	-5.6
COc1ccc(NC(=O)COc2ccc3c(C)cc(=O)oc3c2)cc1S(=O)(=O)N1CCCCC1	i	0.1
O=C(Nc1cccc(F)c1)c1ccc(Cn2cc([N+](=O)[O-])cn2)o1	i	5.49*
COc1ccc(-c2cc(C(F)F)n3ncc(C(=O)N4CCc5ccccc5C4)c3n2)cc1	i	nt
CN(Cc1ccccc1)C(NC(=O)c1ccccc1)C(Cl)(Cl)Cl (centres undefined)	-5.85*	-5.85
COC(=O)c1cn(NC(=O)Cc2ccc(Cl)c(Cl)c2)c(=O)c2ccccc12	i	29.8*
COc1ccccc1N1CCN(C(=O)c2oc3cc(C)c(C)cc3c2C)CC1	i	nt
O=C(O)c1ccc(N=Nc2c(O)[nH]c3ccc(Br)cc23)cc1	i	2.3
Cc1ccc(S(=O)(=O)NC(CC(C)C)C(=O)Nc2ccncc2)cc1 (centres undefined)	i	0.04
Cn1ccs/c1=N\C(=O)Nc1cccc(C(F)(F)F)c1	i	0.93
Cc1oc2ccc(O)cc2c1C(=O)c1ccc(F)cc1	i	0.24
COc1cccc(N2C(=NC(=O)C3CCCO3)SC3CS(=O)(=O)CC32)c1 (centres undefined)	i	0.61
O=C(COC(=O)CN1C(=O)c2ccccc2C1=O)NC1CCCC1	i	nt
Cc1cc(NC(=O)c2cn(C3CCCCC3)c(=O)c3c2c2ccccc2n3C)no1	-5.8*	-5.8
O=[N+]([O-])c1nn(-c2ccc3c(c2)OCCO3)n(O)c1=NC1CCCCC1	i	0.86
CCOC(=O)CSc1nc2sc(C)c(C)c2c(=O)[nH]1	i	1.09
O=C(NC1CCCC1)C(c1cccs1)N(C(=O)c1csnn1)c1ccccc1F (centres undefined)	i	nt
O=[N+]([O-])c1ccc(Cl)c(/C=N/N2CCN(Cc3ccccc3)CC2)c1	i	nt
COc1ccc(CNS(=O)(=O)c2ccc3c(c2)NC(=O)CS3)cc1	i	nt
COc1ccccc1NC(=O)C(C)OC(=O)CCCOc1ccccc1 (centres undefined)	i	nt
O=[N+]([O-])c1ccccc1CNC1CCCc2ccccc21 (centres undefined)	i	0.96
COc1ccc(N/C(=C2\CCCC2=O)C2CCCCC2)cc1	i	nt
Cc1n[nH]c(=O)n1-c1ccc(OCc2ccccc2)cc1	i	0.43
CN(Cc1ccccc1)C(=O)CSc1nc2ccccc2c(=O)n1Cc1ccco1	i	nt

Compound activity: PubChem BioAssay, Johns Hopkins Ion Channel Center
